From PubChem BioAssay (NCATS) come the findings set out here.

SMILES strings stand for the structures. Records with an inconclusive call do not appear. A call without a number means that no potency is given here. Calls of active or inactive are those of the source. Calls follow the shape of the dose curve; as a rule, active = well fitted curve in the direction sought with a large enough effect; inconclusive = small, poorly fitted or top-dose-only effect, or another doubt; inactive = no such curve, though single readings can be large; an effect the other way counts as inactive or inconclusive.

One assay is described as follows: qHTS assay to identify small molecule inhibitors of chordoma cells - UCH-2 (AID 1259356). The note with it: UCH-2 chordoma viability, CellTiter-Glo ATP luminescence, 48 h; series mostly up to 46.1 µM.
Consider `C[C@]12CC[C@H]3[C@@H](CCC4=C(O)C(=O)CC[C@@H]43)[C@@H]1CC[C@@H]2OC(=O)CCC1CCCC1`, for which the Potency result is “inactive”.
The same measure, in the same setting: the same measure for `[Cl-].[Cl-].[Hg+2]`: “inactive”.
In the case of `C[C@@H](Cc1ccccc1)NCCC(c1ccccc1)c1ccccc1`, the Potency result is “inactive”.
Regarding `O=c1[nH]c(=O)n(Cl)c(=O)n1Cl`, the Potency entry was “inactive”.
On to `CC[C@H]1[C@@H]2C[C@H]3[C@@H]4N(C)c5ccccc5[C@]45C[C@@H](C2[C@H]5O)N3[C@@H]1O` (stereo not given in full), for which the Potency entry was “inactive”.
In the case of `CCC1C(C)=NN=C(c2ccc(OC)c(OC)c2)c2cc(OC)c(OC)cc21` (stereo not given), the Potency entry was “inactive”.
For the compound `CC(=O)OC1CN2CCC1CC2` (stereo not given), the Potency result was “inactive”.
`CCCCC[C@@H](O)C1C(=O)OC(C)[C@H](O)/C=C/C=C/C=C/C=C/C=C(\C)C(O)C(O)C(O)C[C@H](O)C[C@H](O)C[C@H](O)C[C@H](O)C[C@@H]1O` (stereo not given in full): the Potency entry is “inactive”.
Take `Oc1ccc2c3c1O[C@H]1[C@@H](O)CC[C@@]4(O)[C@@H](C2)N(CC2CCC2)CC[C@]314`: the Potency result is “inactive”.
Still for that read-out and setting: next, `CC(=O)[C@H]1CC[C@H]2[C@@H]3CC[C@@H]4C[C@H](O)CC[C@]4(C)[C@H]3CC[C@]12C`: “inactive”.
On to `C#CCN1CC(=O)N(COC(=O)C2C(C=C(C)C)C2(C)C)C1=O` (stereo not given), for which the Potency entry is “inactive”.
Regarding `C[C@]12CC[C@H](OS(=O)(=O)O)CC1=CC[C@@H]1[C@@H]2CC[C@]2(C)C(=O)CC[C@@H]12`, the Potency result is “inactive”.
For `O=c1c2ccccc2[se]n1-c1ccccc1`, the Potency result is “inactive”.
For the compound `C=C[C@H]1CN2CC[C@H]1C[C@@H]2[C@@H](O)c1ccnc2ccccc12`, the Potency result was “inactive”.
In the case of `CCCCCc1cc(O)c2c(c1)OC(C)(C)[C@@H]1CCC(C)=C[C@@H]21`, the Potency result was “inactive”.
For `C[N+]1(C)CCCCC1COC(=O)C(O)(c1ccccc1)c1ccccc1` (stereo not given), the Potency result is “inactive”.
The same measure, in the same setting: the same measure for `C[C@H]1CC[C@@H]2[C@@H](C)[C@H]3[C@H](C[C@H]4[C@@H]5CC=C6CC(O[C@@H]7O[C@H](CO)[C@H](O)[C@H](O[C@@H]8O[C@H](CO)[C@@H](O)[C@H](O)[C@H]8O)[C@H]7O[C@H]7O[C@@H](C)[C@H](O)[C@@H](O)[C@H]7O)CC[C@]6(C)[C@H]5CC[C@]34C)N2C1` (stereo not given in full): “inactive”; for `Cc1cc(C)cc(C(=O)OC2C[C@H]3CC[C@@H](C2)N3C)c1` (stereo not given in full): “inactive”; for `ClC1=C(Cl)[C@]2(Cl)[C@@H]3[C@H]4C[C@H]([C@@H]5O[C@H]45)[C@@H]3[C@@]1(Cl)C2(Cl)Cl`: “inactive”.
Same read-out and setting: next, `O=S(=O)(O)c1cc(O)ccc1O`: “inactive”.
Regarding `CCN(CC)CCO[C@H]1CC[C@@]2(C)C(=CC[C@@H]3[C@@H]2CC[C@]2(C)C(=O)CC[C@@H]32)C1`, the Potency entry is “inactive”.
Turning to `O=C1C[C@@H]2OCC=C3CN4CC[C@]56c7ccccc7N1[C@H]5[C@H]2[C@H]3C[C@H]46`, the Potency entry was “inactive”.
On to `c1ccc(C2(N3CCCC3)CCCCC2)cc1`, for which the Potency entry is “inactive”.
Consider `O=C1CCO1`, for which the Potency entry was “inactive”.
Regarding `CN1[C@@H]2CC[C@H]1CC(OC1c3ccccc3CCc3ccccc31)C2` (stereo not given in full), the Potency result is “inactive”.
As for `C=C[C@H]1CN2CC[C@H]1C[C@H]2[C@H](OC(=O)OCC)c1ccnc2ccc(OC)cc12`, the Potency result is “inactive”.
On the same count and under the same terms, next, `N#CN`: “inactive”; `Cc1cccc(C(C)c2cnc[nH]2)c1C` (stereo not given): “inactive”; `CCN(CC)C(=O)N[C@H]1C[C@@H]2c3cccc4[nH]cc(c34)C[C@H]2N(C)C1`: “inactive”.
The same measure, in the same setting: next, `Clc1ccc(C(Cn2ccnc2)OCc2csc3c(Cl)cccc23)c(Cl)c1` (stereo not given): “inactive”.
Turning to `C[C@]12C[C@H]3S[C@H]3C[C@@H]1CC[C@@H]1[C@@H]2CC[C@]2(C)[C@@H](O)CC[C@@H]12`, the Potency result is “inactive”.
Take `Cc1ccccc1-n1c(C)nc2ccccc2c1=O`: the Potency entry is “inactive”.
On the same count and under the same terms, next, `CC[C@H](C)[C@H]1O[C@]2(C=C[C@@H]1C)C[C@@H]1C[C@@H](C/C=C(\C)[C@@H](O[C@H]3C[C@H](OC)[C@@H](O[C@H]4C[C@H](OC)[C@@H](O)[C@H](C)O4)[C@H](C)O3)[C@@H](C)/C=C/C=C3\CO[C@@H]4[C@H](O)C(C)=C[C@@H](C(=O)O1)[C@]34O)O2`: “inactive”.
Regarding `O=[N+]([O-])c1cc(I)c(O)c(I)c1`, the Potency result is “inactive”.
`C[C@]12CC[C@H]3[C@@H](CC[C@@]45O[C@@H]4C(O)=C(C#N)C[C@]35C)[C@@H]1CC[C@@H]2O`: the Potency entry was “inactive”.
Same read-out and setting: the same measure for `CNC(=O)Oc1ccccc1C(=O)Nc1ccccc1`: “inactive”.

A further assay can be described thus: P-glycoprotein substrates identified in KB-8-5-11 adenocarcinoma cell line, qHTS therapeutic library screen (AID 1346987). Also: nearly all actives have a fitted effect of over 65% in size. Also: potency is read from the fitted curve at half-maximal effect. The note with it: KB-8-5-11 (P-gp overexpressing) viability, CellTiter-Glo, 72 h; series mostly up to 44.5 µM. The method in brief: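 Human cervical adenocarcinoma KB-8-5-11 cells, selected in colchicine to over-express P-gp and assayed without it, were exposed for 72 h to titrated compounds. An ATP-based luminescent viability signal gave AC50.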
For `[Cl-].[Cl-].[Hg+2]`, the Potency is 3.66 µM (active).
Take `O=c1[nH]c(=O)n(Cl)c(=O)n1Cl`: the Potency entry was “inactive”.
For `CC[C@H]1[C@@H]2C[C@H]3[C@@H]4N(C)c5ccccc5[C@]45C[C@@H](C2[C@H]5O)N3[C@@H]1O` (stereo not given in full), the Potency result was “inactive”.
As for `CC(=O)OC1CN2CCC1CC2` (stereo not given), the Potency result was “inactive”.
Regarding `CCCCC[C@@H](O)C1C(=O)OC(C)[C@H](O)/C=C/C=C/C=C/C=C/C=C(\C)C(O)C(O)C(O)C[C@H](O)C[C@H](O)C[C@H](O)C[C@H](O)C[C@@H]1O` (stereo not given in full), the Potency entry is “inactive”.
`C[C@]12CC[C@H](OS(=O)(=O)O)CC1=CC[C@@H]1[C@@H]2CC[C@]2(C)C(=O)CC[C@@H]12`: the Potency entry is “inactive”.
In the case of `ClC1=C(Cl)[C@]2(Cl)[C@@H]3[C@H]4C[C@H]([C@@H]5O[C@H]45)[C@@H]3[C@@]1(Cl)C2(Cl)Cl`, the Potency entry was “inactive”.
For `O=S(=O)(O)c1cc(O)ccc1O`, the Potency result was “inactive”.
The same measure, in the same setting: next, `O=C1C[C@@H]2OCC=C3CN4CC[C@]56c7ccccc7N1[C@H]5[C@H]2[C@H]3C[C@H]46`: “inactive”; `c1ccc(C2(N3CCCC3)CCCCC2)cc1`: “inactive”.
With `O=C1CCO1`, the Potency entry is “inactive”.
On to `N#CN`, for which the Potency entry was “inactive”.
On to `Cc1cccc(C(C)c2cnc[nH]2)c1C` (stereo not given), for which the Potency result is “inactive”.
Consider `Cc1ccccc1-n1c(C)nc2ccccc2c1=O`, for which the Potency entry was “inactive”.
